Bioassay records deposited in PubChem BioAssay by National Center for Advancing Translational Sciences (NCATS).
DT40 TDP1 no CPT: qHTS for Inhibitors of human tyrosyl-DNA phosphodiesterase 1 (TDP1): qHTS in cells in absence of CPT; DT40 Tdp1-/- hTDP1 cells, no CPT, ATP luminescence, 48 h; Potency, µM (titrated, usually from 46.2 µM), without a hit: at the top dose activity change, negative = growth inhibition, hits mostly inhibitors; hit rate 15% among 420,000; AID 686978, 2013; also: potency is read from the fitted curve at half-maximal effect; % is scaled to controls: 0 for no effect and ±100 for the full control effect; nearly all actives have a fitted effect of over 55% in size
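No-CPT arm: Tdp1-/-;hTDP1 DT40 cells (400/well) plus compounds, incubated ≥48 hr at 37 °C. Readout CellTiter-Glo luminescence.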
IL-1B inflam inh: inflammasome signaling inhibition, IL-1 beta readout; THP-1 LPS/ATP IL-1B secretion, AlphaLISA, 16 h; active compounds read low; activity change, % at 57.5 µM; hit rate 4.7% among 360,000; in the data active = activity change below about -50%; inconclusive = mostly about -30% to -49%; also: % is scaled to controls: 0 for no effect and ±100 for the full control effect
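THP-1 cells pretreated 1 hr with compounds (up to 57.5 uM final), then stimulated with LPS (250 ng/mL final) plus ATP (1.25 mM final); secreted IL-1B measured by AlphaLISA after 16 hr, decreased signal indicating inhibition.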
TDP1 cell CPT: DT40-hTDP1 cell growth loss with CPT; hit rate 12% among 420,000; Potency, µM (doses to about 46.2 µM), inactives show top-dose activity change, negative = growth inhibition, most hits filed as inhibitors; AID 686979; chicken DT40 Tdp1-/-;hTDP1 cells + 20 nM CPT, ATP luminescence, 48 h; also: potency is read from the fitted curve at half-maximal effect; % is scaled to controls: 0 for no effect and ±100 for the full control effect; nearly all actives have a fitted effect of over 55% in size
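Chicken DT40 Tdp1-/- cells stably complemented with human TDP1 were seeded at 400 cells/well in medium containing 20 nM camptothecin, exposed to pin-transferred compounds, and grown at 37 °C for at least 48 hr. Viability was read as ATP luminescence.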
DRD3 antagonist: D3 dopamine receptor (human) antagonism | P35462 | D3R cells, DiscoveRx beta-arrestin luminescence, antagonist mode; active compounds read low | max response, negative = inhibition, % | hit rate 2.5% among 360,000 | AID 652054; in the data active = max response below about -50%; inconclusive = no clear call, values can overlap the other calls; also: % is scaled to controls: 0 for no effect and ±100 for the full control effect
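Cells plated overnight at 1500 cells/well, then exposed to library compounds with dopamine controls for 90 minutes at 37 degrees C. DiscoveRx reagent added for 30–60 minutes at room temperature; luminescence read, quantitative HTS format.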
ClpP mod: qHTS Assay for Activators of ClpP; ATP-dependent Clp protease proteolytic subunit (Bacillus subtilis (strain 168)), P80244; purified B. subtilis ClpP, FRET peptide cleavage, 20 min; Potency, µM (top dose mostly 57.5 µM), for the others: top-dose activity change, negative = active; hit rate 1.9% among 340,000; active = well fitted falling curve with a large enough effect; inconclusive = small, poorly fitted or top-dose-only effect; inactive = no such curve, though single readings can be large or run the other way; also: potency is read from the fitted curve at half-maximal effect; the source files actives as falling curves though it sought activators and does not explain the sign; nearly all actives have a fitted effect of over 65% in size
Target sequence (P80244 whole entry, looked up): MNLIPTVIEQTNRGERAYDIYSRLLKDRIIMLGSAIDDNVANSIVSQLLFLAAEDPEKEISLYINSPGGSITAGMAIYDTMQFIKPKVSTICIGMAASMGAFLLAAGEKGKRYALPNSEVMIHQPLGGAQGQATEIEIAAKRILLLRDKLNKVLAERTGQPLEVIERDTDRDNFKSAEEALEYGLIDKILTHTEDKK
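FRET quenching reversal measured ClpP activation: 10 microg/mL B. subtilis ClpP at pH 8 with the FRET-FV decapeptide, read at 430 nm after 320 nm excitation. The 20-min minus 0-min signal was scaled between DMSO/no-enzyme wells and ADEP (5.8 microM final).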
DRD3 agonist: activates the human D3 dopamine receptor. hit rate 0.58% among 410,000. D3R DiscoveRx beta-arrestin cells, luminescence, 90 min. AID 652048. P35462. max activation, %; in the data active = max activation above about 30%; also: 0% is about no effect
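Agonist mode: compounds and dopamine controls were applied to plated cells for 90 min at 37 degrees C after an overnight attachment at 1500 cells/well. Luminescent read-out followed 30 - 60 minutes at room temperature with DiscoveRx detection reagent.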
Starred values were filed as active, the others as inactive; ? = inconclusive; . = no result given. This is a sample that favours compounds with a hit; in the whole collection about 21% have one here. Unless noted, calls follow the shape of the dose curve; as a rule, active = well fitted inhibition curve with a large enough effect; inconclusive = small, poorly fitted or top-dose-only effect; inactive = flat fitted curve, though single readings scatter.

SMILES	DT40 TDP1 no CPT	IL-1B inflam inh	TDP1 cell CPT	DRD3 antagonist	ClpP mod	DRD3 agonist
CCOC(=O)C1CC(=O)c2ccccc2C1c1ccccc1 (configuration not stated)	?	6	-15%	2	.	-3
Nc1c(C(=O)O)ccc2c1C(=O)c1ccccc1C2=O	?	20	-8%	?	.	-11
CCCc1ccc(NC(=O)C2CCCN(c3cnccn3)C2)cc1 (configuration not stated)	21µM*	-11	21µM*	3	-19%	0
O=Cc1c(SCCO)nc2ccccn2c1=O	19%	-4	2%	10	24%	-4
COc1cc(C2C(=O)N(C3CCCCCC3)CC(=O)N2Cc2ccccc2)ccc1OC(C)C (configuration not stated)	23µM*	.	?	.	-1%	19
Nc1c(S(=O)(=O)c2ccccc2)c2nc3ccccc3nc2n1/N=C/c1cccc(O)c1	23µM*	-72*	15µM*	25	10µM*	1
CC(C)OCCCNC(=O)CCCn1c(SCC(=O)c2ccc(Br)cc2)nc2c(sc3ccccc32)c1=O	-23%	.	-13%	.	-2%	-4
O=C(NCCN1CCOCC1)c1ccc(N2CCCC2)c([N+](=O)[O-])c1	1%	0	-3%	-6	.	-4
Cc1cc(SCC(=O)NC2CCCC2)nc2ccccc12	-1%	0	0%	4	.	-4
COc1ccc(CNc2ncnc3cc(Cl)ccc23)cc1	13µM*	56	15µM*	3	0%	5
Cc1cc(C)c2c(c1)[C@@H]1C=CC[C@@H]1[C@H](c1ccc(S(=O)(=O)N3CCOCC3)cc1)N2	18µM*	-17	16µM*	-21	-9%	5
CCCC(C)c1nnc(NC(=O)COc2ccc3c(c2)OCO3)s1 (configuration not stated)	-10%	-2	0%	2	.	-22
COCCCNc1ncnc2c1c(-c1ccccc1)cn2-c1ccc(C)c(Cl)c1	?	.	18µM*	.	-1%	-8
COc1cc(NC(=O)c2c(C)oc3c2C2=NCCN2C=N3)cc(OC)c1OC	?	.	-14%	.	-1%	-6
O=C(CSCc1ccco1)N1CCc2ccccc21	-20%	-18	?	-10	.	5
CCOC(=O)c1cnc(SC)nc1Sc1ccccc1Cl	?	13	?	-13	1%	-7
CC(C)N(Cc1nnc(-c2ccccc2Cl)o1)C(=O)COc1cccc(Cl)c1	?	13	-24%	20	1%	4
OC(c1cccc(Cl)c1)c1nc(/C=C/c2ccccc2)cs1 (configuration not stated)	?	24	?	10	-7%	0
CC(C)C[C@@H](CNCC(=O)[C@H](CC(C)C)NC(=O)c1[nH]cnc1C(=O)N[C@@H](C)CN)NC(=O)c1nc[nH]c1C(=O)N[C@@H](CC(C)C)C(=O)O	-23%	0	?	15	1%	-17
CC(C)c1ccc(NC2CCCN(C(=O)c3ccc(N4CCOCC4)cc3)C2)cc1 (configuration not stated)	16µM*	-6	?	-8	1%	3
COc1cc(C)c(NC(=S)NCCCN2CCOCC2)cc1OC	1%	6	14%	14	.	-4
CCOc1nc2cccc(C(=O)OC(C)OC(=O)OC3CCCCC3)c2n1Cc1ccc(-c2ccccc2-c2nn[nH]n2)cc1 (configuration not stated)	23µM*	.	?	.	.	.
Cc1cccc(COc2ncnc3nc[nH]c23)c1	13µM*	12	?	7	.	-3
C=CC[C@H](CC(=O)N(CCO)Cc1ccccc1)C(=O)N[C@@H](COC(=O)[C@H](CC=C)CC(=O)OC(C)(C)C)Cc1c[nH]c2ccccc12	16µM*	-62*	15µM*	5	4%	6
CC(=O)O[C@H]1[C@@H](O)[C@H](O)[C@H](Oc2c(O)c(C)c3c4c2[C@@H](C)CC[C@@H]4[C@@H](C)C[C@H]3C=C(C)C)O[C@H]1C	18µM*	-3	?	96	1%	30*
